High-throughput results from PubChem BioAssay.
Most compounds without a hit are left out; they make up all but 2.4% or so of the library.
D2 ag-1 = HTS Assay for Allosteric Agonists of the Human D2 Dopamine Receptor: Primary Screen for Agonists; D(2) dopamine receptor (Homo sapiens), P14416; HEK293 T-REx D2 cells, calcium flux agonist mode; activation, % at 2 µM; hit rate 0.53% among 340,000;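 active = activation over 3 SD above normal in the single-dose calcium agonist read, cut at about 30% in these data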
Target sequence (P14416 whole entry, looked up): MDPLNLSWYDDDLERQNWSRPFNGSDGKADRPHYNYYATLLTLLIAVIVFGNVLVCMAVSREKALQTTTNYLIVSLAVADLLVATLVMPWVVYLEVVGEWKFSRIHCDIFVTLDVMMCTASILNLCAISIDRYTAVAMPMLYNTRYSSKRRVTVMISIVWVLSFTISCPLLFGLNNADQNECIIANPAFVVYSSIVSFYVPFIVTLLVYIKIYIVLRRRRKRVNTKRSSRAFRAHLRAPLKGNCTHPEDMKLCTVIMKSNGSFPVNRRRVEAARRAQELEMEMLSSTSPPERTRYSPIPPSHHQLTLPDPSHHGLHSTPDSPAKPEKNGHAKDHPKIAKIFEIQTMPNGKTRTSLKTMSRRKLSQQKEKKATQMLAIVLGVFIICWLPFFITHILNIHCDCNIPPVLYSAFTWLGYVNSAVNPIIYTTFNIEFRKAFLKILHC
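Tetracycline-induced HEK293 T-REx cells with force-coupled D2 receptor, plated overnight at 30 C, loaded with no-wash calcium dye. After a 10 s baseline, compound was pin-added and calcium flux read kinetically for 180 s; calcium rises flagged agonists.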
D2 PAM-1 = HTS Assay for Positive Allosteric Modulators of the Human D2 Dopamine Receptor: Primary Screen for Potentiators. HEK293 T-REx D2, calcium flux, EC20 dopamine potentiation. potentiation, % at 10 µM. hit rate 0.34% among 340,000. D(2) dopamine receptor (Homo sapiens), P14416. AID 485347, 2010;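 active = potentiation over 3 SD above the plate norm, cut at about 30% in these data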
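Cells plated with tetracycline inducer and held overnight at 30 C; calcium dye loaded 30–90 min at room temperature; baseline taken, compound added and read 180 s; EC20 dopamine then added and read 180 s.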
D2 antag = HTS Assay for Allosteric Antagonists of the Human D2 Dopamine Receptor: Primary Screen for Antagonists | inhibition, % at 10 µM | AID 485344, 2010 | hit rate 2% among 340,000 | D(2) dopamine receptor (Homo sapiens), P14416 | HEK293 TREx D2 cells, calcium flux, dopamine EC80; in the data active = inhibition above about 30%; inactive = below that, where a call was filed
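Tetracycline-induced HEK293 TREx cells expressing D2 receptor forced-coupled to calcium signalling, loaded with no-wash calcium dye. Compounds added and calcium flux read 180 s, then dopamine added at EC80 and read a further 180 s.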
D2 ag-2 = Beta-Arrestin HTS for Positive Allosteric Modulators of the Human D2 Dopamine Receptor: Agonists; D(2) dopamine receptor (Homo sapiens), P14416; DiscoveRx PathHunter D2 beta-arrestin, luminescence, 90 min; 100% = 57 uM dopamine signal; activation, % (concentration not given with the values); hit rate 0.084% among 360,000; AID 624465, 2012; in the data active = activation above about 40%
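DiscoveRx PathHunter D2 beta-arrestin cells (2,100/well) attached overnight, then compound-stimulated 90 min at 37 C in HBSS/10 mM HEPES/0.1% Tween-20 buffer; beta-galactosidase complementation read by luminescence after 1 h at ambient temperature. Dopamine 57 uM final (EC100) as control.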
D2 PAM-2 = Beta-Arrestin HTS for Positive Allosteric Modulators of the Human D2 Dopamine Receptor: Potentiators; AID 624464, 2012; potentiation, % (test concentration not listed); D(2) dopamine receptor (Homo sapiens), P14416; DiscoveRx D2 beta-arrestin cells, luminescence, 90 min; 100% = 57 uM dopamine signal; hit rate 0.23% among 360,000; in the data active = potentiation above about 50%
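PathHunter beta-arrestin assay in DiscoveRx D2 cells. Compounds were added with an EC20 of dopamine (50 nM final) for 90 min at 37 deg C. Luminescence was read 1 h after detection reagent, with 57 uM dopamine as the EC100 control.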
Hits are given with their value; n = inactive; u = inconclusive; x = no result shown.

SMILES	D2 ag-1	D2 PAM-1	D2 antag	D2 ag-2	D2 PAM-2
Cc1ccc(C(=O)NCCN2CCCC2)cc1	n	n	n	n	n
CCOC(=O)Cn1c(CN2CCN(c3cccc(Cl)c3)CC2)nc2c1c(=O)[nH]c(=O)n2C	n	n	30	n	n
COc1cc(OC)cc(C(=O)N2CCN(c3ccccc3F)CC2)c1	n	n	31	n	n
COC(=O)c1[nH]c2ccc(Cl)cc2c1NC(=O)Oc1ccccc1	n	n	n	n	68
Cc1ccc(NC(=O)C2CCCCC2)cc1C	n	n	36	n	n
CCOc1ccc(C(=O)c2cn(CC(=O)Nc3ccc4c(c3)OCCO4)c3ccc(F)cc3c2=O)cc1	n	n	x	x	x
COc1cc2ncc3c(-c4ccccc4)nn(CC(=O)NC4CCCCC4)c3c2cc1OC	n	n	x	x	x
C/C(=N\NC(=O)c1ccc(C)cc1C)c1ccc2c(c1)Nc1ccccc1S2	n	n	n	u	77.9
CC1(c2ccccc2Cl)NC(=O)N(CC(=O)Nc2ccc(N3CCCCC3)cc2)C1=O (configuration not stated)	n	n	35	n	n
CN(CC(=O)Nc1ccc(F)cc1F)S(=O)(=O)c1cccc2nsnc12	n	n	x	x	x
OC(COc1c(F)cc(Br)cc1F)CN1CCc2ccccc2C1 (configuration not stated)	n	n	65	n	n
CC1(c2ccc(OC(F)F)cc2)NC(=O)N(CC(=O)Nc2cccc(F)c2)C1=O (configuration not stated)	33	n	n	n	n
CC(C)CC(=O)Nc1ccc(C(=O)CN2CCN(c3ccc(O)cc3)CC2)cc1	n	31	n	n	n
COc1cc(Cl)c(C)cc1NC(=O)CCCN1C(=O)C(c2ccccc2)Oc2cccnc21 (configuration not stated)	x	n	x	x	x
Cc1nn(C(=O)c2cc3sccc3[nH]2)c(C)c1C	n	n	34	n	n
COc1ccc(NC(=O)C2(c3cccs3)CCOCC2)cc1Cl	n	n	x	x	x
Cc1ccc(C)c(OCCC(=O)NNC(=O)c2ccncc2)c1	n	n	43	n	n
COC(=O)CC1Oc2ccc(Cl)cc2-n2cc(-c3ccc(C)cc3)nc21 (configuration not stated)	n	n	x	x	x
CCC(=O)Nc1sc2c(c1C(N)=O)CCN(Cc1ccccc1)C2	55	n	38	n	n
CCOC(=O)c1sc(=S)n(-c2ccc(C)cc2)c1SC	n	n	47.6	n	n
CCn1c(=O)cc(SCC(=O)N2CCN(C(=O)c3ccco3)CC2)c2ccccc21	n	n	n	n	n
CC(CN(C)C)CN1c2ccccc2CCc2ccccc21 (configuration not stated)	n	n	73	n	n
Cc1cc(NC(=O)CN2CC(C)OC(C)C2)n(-c2nc3ccccc3s2)n1 (configuration not stated)	n	n	34	n	n
COc1ccccc1CNc1nccn(-c2ccccc2)c1=O	n	n	x	x	x
CCCNc1nc2c(c(=O)[nH]c(=O)n2C)n1CCC(C)C	n	n	n	n	n
SMILES	D2 ag-1	D2 PAM-1	D2 antag	D2 ag-2	D2 PAM-2
COc1ccccc1NC(=O)CN1C(=O)CC(c2ccc(C)c(C)c2)=Nc2ccccc21	n	n	x	x	x
CC(C)OC(=O)c1c2c(n3ccccc13)C(=O)c1ccccc1C2=O	69	n	n	u	n
CCC(=O)N1CCc2cc(CNS(=O)(=O)c3cc(Cl)ccc3OC)ccc21	n	n	x	x	x
Cc1c(C(=O)Nc2ccc(S(=O)(=O)Nc3ncccn3)cc2)oc2ccccc12	n	n	46.1	n	n
CCN1C(=O)c2ccccc2Sc2ccc(C(=O)NCCC(C)C)cc21	n	n	43.8	n	n
Cc1ccc(N2CC(NC(=O)Cc3cccs3)CC2=O)cc1C (configuration not stated)	n	n	x	x	x
CC(C)OC(=O)CSc1nnc2c3ccccc3n(C)c2n1	n	n	37.2	n	n
Nc1nc2ccc(C(=O)N3CCCCC3)cc2s1	n	n	51	n	n
COc1ccccc1CNC(=O)c1ccc(-c2nc(CS(=O)c3ccc(C)cc3)c(C)o2)cc1 (configuration not stated)	n	n	x	x	x
CCCN(C#N)c1nc(NCC)nc(NC(C)C)n1	n	n	n	n	n
Cc1cc(NS(=O)(=O)c2c(C)[nH]c(=O)[nH]c2=O)ccc1Br	n	n	40.8	n	n
Cc1ccc(C)c2[nH]c(=O)c(CN(Cc3cccs3)C(=S)NCc3ccco3)cc12	n	n	52.6	n	n
CN(CC1CCN(CCc2cccc(C(F)(F)F)c2)CC1)C(=O)c1ccc(F)cc1	n	n	58.3	n	n
COc1cccc(CNC(=O)CCc2c(C)nc3c4c(C)cc(C)nc4nn3c2C)c1	n	n	x	x	x
CCC1Oc2nc(SC)nnc2-c2ccccc2N1C(=O)c1ccccc1 (configuration not stated)	n	n	34	n	n
O=S(=O)(c1ccc(F)cc1)N1CCC(O)(c2ccc3c(c2)OCO3)CC1	n	n	n	n	n
COc1cc(-c2noc(C)c2C#CC2(N)CCCCC2)cc(OC)c1OC	n	n	n	n	n
CCN1CCN(c2nc(-c3ccccc3)c3ccccc3n2)CC1	n	n	59	n	n
NC(=O)C1(N2CCCCC2)CCN(CC(=O)Nc2cc(Cl)ccc2Cl)CC1	n	n	43.4	n	n
CCC(Sc1nccn1C)C(=O)Nc1ccc(Cl)cn1 (configuration not stated)	n	n	n	n	n
Cc1ccc(CNC(=O)Nc2ccc3c(c2)N(C)C(=O)CS3)cc1	n	n	n	n	n
COc1ccc(CC(=O)N(Cc2nc(-c3ccc(C)cc3)no2)C(C)C)cc1	n	n	x	x	x
Cn1c(=O)cc(OCCCC(=O)Nc2ccc(F)cc2)c2ccccc21	x	n	x	x	x
C=CCn1c(SCC(=O)c2cccs2)nc2sc(C)c(C)c2c1=O	x	x	x	n	n
O=C(NNC1CC(=O)N(c2ccc(Br)cc2)C1=O)c1ccco1 (configuration not stated)	37.5	n	n	n	n
COc1ccc(F)cc1C(=O)C1CCCN(Cc2ccc(Sc3nncn3C)o2)C1 (configuration not stated)	n	n	31	n	n
CC(=O)Oc1cccc(N2C(=O)c3cccc4c([N+](=O)[O-])ccc(c34)C2=O)c1	n	n	n	41	107
COc1ccccc1N1CCN(CC(=O)c2c(C)[nH]c3ccccc23)CC1	n	n	31	n	n
